Test results from PubChem BioAssay (NCI).
This is part of a sample that, as a whole, favours compounds with a hit. Of some 83,000 tested, about 20% had one in any assay.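 96-well plates, one dose, 48 hours. Percent growth reported; active if below 10.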 The source made the active and inactive calls.

Columns and labels:
Assay in all cases: NCI-60 one-dose screen, 48 h (100 = growth as untreated, 0 = no growth, -100 = all killed)
Settings in all cases: 10 µM
[1] = tested on: 786-0 renal
[2] = tested on: MALME-3M melanoma
[3] = tested on: SF-268 CNS
[4] = tested on: SF-295 CNS
[5] = tested on: UACC-257 melanoma
[6] = tested on: PC-3 prostate
[7] = tested on: UACC-62 melanoma
[8] = tested on: SK-MEL-28 melanoma
[9] = tested on: SK-MEL-2 melanoma
[10] = tested on: EKVX NSCLC
[11] = tested on: SN12C renal
[12] = tested on: UO-31 renal
[13] = tested on: TK-10 renal
[14] = tested on: ACHN renal
[15] = tested on: CAKI-1 renal
[16] = tested on: A498 renal
[17] = tested on: OVCAR-8 ovarian
[18] = tested on: OVCAR-5 ovarian
[19] = tested on: IGROV1 ovarian
[20] = tested on: OVCAR-3 ovarian

Measured: growth

CC1[C@H]2[C@H](C[C@H]3[C@@H]4CC=C5c6sc(Nc7cccc(Cl)n7)nc6CC[C@]5(C)[C@H]4CC[C@@]32C)O[C@]12CC[C@@H](C)CO2 (stereo not given in full)
inactive: [1] 105% | [2] 117% | [3] 86.9% | [4] 109% | [5] 82% | [6] 48% | [7] 54.5% | [8] 100% | [9] 76.9% | [10] 83.8% | [11] 94.5% | [12] 85.4% | [13] 171% | [14] 96.4% | [15] 84.8% | [16] 92.6% | [17] 74.2% | [18] 113% | [19] 99.2% | [20] 93.7%

C#C[C@]1(O)CC[C@H]2[C@@H]3CC=C4c5sc(Nc6ccc(C(F)(F)F)cn6)nc5CC[C@]4(C)[C@H]3CC[C@@]21C
inactive: [3] 23.2% | [13] 12.9%
active: [1] -72.4% | [2] -13.1% | [4] -68.8% | [5] -3.66% | [6] 1.89% | [7] -45.9% | [8] -16.5% | [9] -26.8% | [10] -3.2% | [11] 7.3% | [12] -23.8% | [14] 0.62% | [15] 0.3% | [16] -15.8% | [17] -8.07% | [18] 9.25% | [19] 8.57% | [20] -35.8%

Cn1cc(-c2cc3nc(-c4c[nH]c5ccccc45)cc(N)n3n2)c2cc(Cl)ccc21
active: [1] -85.7% | [2] -90.8% | [3] -44.6% | [4] -90.9% | [5] -90.4% | [6] -85.3% | [7] -85.8% | [8] -99.4% | [9] -95.8% | [10] -90% | [11] -85.7% | [12] -97.7% | [13] -91.8% | [14] -100% | [15] -98.7% | [16] -82.9% | [17] -86.1% | [18] -86.4% | [19] -64.5% | [20] -80%

Cn1cc(-c2nnc(N)nc2-c2c[nH]c3ccc(F)cc23)c2cc(Br)cnc21
inactive: [1] 48% | [2] 106% | [3] 60.1% | [4] 41% | [5] 99.6% | [6] 56.8% | [7] 50.8% | [8] 52.4% | [9] 71% | [10] 94% | [11] 72.3% | [12] 43.1% | [13] 45.5% | [14] 47% | [15] 37.4% | [16] 47.1% | [17] 71.5% | [18] 83.3% | [19] 50.4% | [20] 57.5%

COc1cc(-c2nc3ccc(C)cc3[nH]2)ccc1OCc1nnc(-c2ccccc2Br)o1
inactive: [1] 31.4% | [2] 66.8% | [3] 79.3% | [5] 78.3% | [6] 56.1% | [7] 92% | [8] 70.4% | [9] 85.2% | [10] 64.6% | [11] 76.1% | [12] 61.8% | [13] 116% | [14] 76.6% | [15] 66% | [16] 108% | [17] 63.3% | [18] 77.5% | [19] 90.3% | [20] 75.7%
active: [4] -0.44%

O=C(c1ccc(F)cc1)C(c1c[nH]c2ccccc12)c1c[nH]c2ccccc12
inactive: [1] 80.1% | [2] 69.5% | [3] 63% | [4] 105% | [5] 86.3% | [6] 41% | [7] 53.7% | [8] 63.6% | [9] 87.5% | [10] 88.5% | [11] 42.6% | [12] 43.8% | [13] 148% | [14] 39.4% | [15] 31.5% | [16] 98.3% | [17] 76.3% | [18] 52.5% | [19] 49.9% | [20] 46.9%

C#CCOc1cc(N(CC)CC)ccc1C(C(=O)NC(C)(C)C)N(C(=O)C1CCc2cc(F)ccc2O1)c1ccc(F)cc1F (stereo not given)
active: [9] -30.4%
inactive: [1] 53.9% | [2] 62.1% | [3] 50.6% | [4] 33.2% | [5] 29.6% | [6] 15% | [7] 29.1% | [8] 62.8% | [10] 47.6% | [11] 47.1% | [12] 27.7% | [13] 61.3% | [14] 24.7% | [15] 29.8% | [16] 68.9% | [17] 43.9% | [18] 64% | [19] 60.3% | [20] 33.4%

COc1ccc(OC)c(-n2cc(C#N)c(N)c2C(=O)c2ccc(Cl)cc2Cl)c1
active: [9] -27.5%
inactive: [1] 63.4% | [2] 50.3% | [3] 56.2% | [4] 28.4% | [5] 63.6% | [6] 37.8% | [7] 30.5% | [8] 59% | [10] 42.7% | [11] 48.9% | [12] 56.7% | [13] 78.8% | [14] 53.3% | [15] 36.9% | [16] 28.3% | [17] 68.8% | [18] 74.4% | [19] 53.3% | [20] 23.5%

Cc1ccc(S(=O)(=O)N2CCN(S(=O)(=O)c3oc(-c4ccccc4)nc3C#N)CC2)cc1
inactive: [1] 86.6% | [2] 92.7% | [3] 79.1% | [4] 132% | [5] 73.3% | [6] 75% | [7] 45.3% | [8] 78.2% | [9] 75% | [10] 81.7% | [11] 76.8% | [12] 61.7% | [13] 77% | [14] 69.4% | [15] 69.8% | [16] 88.4% | [17] 84.7% | [18] 91.1% | [19] 80.5% | [20] 92.5%

C#C[C@]1(O)CC[C@H]2[C@@H]3CC=C4c5sc(Nc6cc(C)cc(C)n6)nc5CC[C@]4(C)[C@H]3CC[C@@]21C
inactive: [19] 26.2%
active: [1] -52.2% | [2] -39.8% | [3] 7.69% | [4] -75.3% | [5] -49.4% | [6] -4.36% | [7] -53.1% | [8] -56.8% | [9] -28.4% | [10] -14% | [11] -3.77% | [12] -65.9% | [13] 4.66% | [14] 7.43% | [15] -27.6% | [16] -73.5% | [17] 4.44% | [18] -21.9% | [20] -3.49%

O=C(c1ccc(Cl)cc1)C(c1c[nH]c2ccccc12)c1c[nH]c2ccccc12
active: [1] -87.6% | [2] -91.5% | [3] 9.45% | [5] -39.8% | [6] -33.2% | [7] -53.4% | [8] -92.5% | [9] -66.5% | [10] -69% | [11] -59.7% | [12] -94.6% | [13] -62.2% | [14] -99.9% | [15] -90.3% | [17] -92.8% | [18] -60.7% | [19] -19.4% | [20] -84%
inactive: [4] 14.5% | [16] 58.9%

Cc1ccc(-c2nc(C#N)c(S(=O)(=O)N3CCN(S(C)(=O)=O)CC3)o2)cc1
active: [1] -76.2% | [2] -76.8% | [14] -97.9% | [20] -22%
inactive: [3] 88.5% | [4] 155% | [5] 57.7% | [6] 68.3% | [7] 53.4% | [8] 34.3% | [9] 75.5% | [10] 101% | [11] 78.1% | [12] 26.7% | [13] 97% | [15] 72% | [16] 132% | [17] 25.5% | [18] 76.9% | [19] 54.9%

Nc1nnc(-c2c[nH]c3ncc(Br)cc23)c(-c2c[nH]c3ccc(Br)cc23)n1
inactive: [1] 36.2% | [2] 56.1% | [3] 46% | [4] 44.7% | [5] 71% | [6] 26.6% | [7] 24.4% | [8] 45.6% | [10] 46.2% | [11] 46.9% | [12] 32.6% | [13] 67.8% | [14] 37.3% | [15] 28.1% | [17] 34% | [18] 62.1% | [19] 36.5%
active: [9] 7.13% | [16] -13% | [20] 4.38%

C#C[C@]1(O)CC[C@H]2[C@@H]3CC=C4c5sc(Nc6ccc(N(C)C)cc6)nc5CC[C@]4(C)[C@H]3CC[C@@]21C
active: [1] -54.6% | [2] -44.7% | [4] -58.7% | [6] 5.44% | [7] -2.23% | [8] -21.6% | [9] -33.1% | [12] -45% | [14] -4.47% | [15] 2.6% | [16] -42.4% | [17] 0.0481% | [19] 9.97% | [20] 2.6%
inactive: [3] 11.7% | [5] 45.9% | [10] 24.7% | [11] 12.1% | [13] 42.3% | [18] 21.7%

COc1cc(C2CC(c3ccccc3)=Nc3c(N)nc(N)nc3N2)ccc1Oc1nc(NCCO)nc(N2CCOCC2)n1 (stereo not given)
inactive: [1] 89.2% | [2] 93.3% | [3] 88.8% | [4] 105% | [5] 101% | [6] 101% | [7] 97.1% | [8] 100% | [9] 99.7% | [10] 97.6% | [11] 94.8% | [12] 94.2% | [13] 110% | [14] 103% | [15] 93.9% | [16] 113% | [17] 102% | [18] 107% | [19] 93% | [20] 109%
